Several values for one entry are separate records, joined by “and”; a condition that tells them apart may be missing. Equal entries are not always repeated. Results filed as inconclusive are left out. Activity calls are given as the source filed them. The call rests on the fitted dose curve; in most records, active means well fitted curve in the direction sought with a large enough effect; inconclusive means small, poorly fitted or top-dose-only effect, or another doubt; inactive means no such curve, though single readings can be large; an effect the other way counts as inactive or inconclusive.
Legend:
[1] = Primary qHTS for inhibitors of nuclear receptor binding SET domain protein 2 (NSD2) in an isogenic RCH-ACV NSD2 p.E1099K mutant (9B) (AID 1645876)
[2] = Primary qHTS for inhibitors of nuclear receptor binding SET domain protein 2 (NSD2) in an RCH-ACV wild type WT cells (2C) (AID 1645877)
Further: nearly all actives have a fitted effect of over 70% in size.
Potency means the concentration at half of the fitted maximal effect.

Compound | Potency [1] | Potency [2]
COc1cc(C(C)C)c(Oc2cnc(N)nc2N)cc1I | 16.3 µM (active) | 16.3 µM (active)
C=C(C=O)[C@]1(O)C[C@@]2(C)C(=CC1=O)C=C[C@H](OC(=O)/C=C/C=C/[C@H](C)CC)[C@@H]2C | 3.17 µM (active) | 1.59 µM (active)
C=C1CC[C@@H]2[C@](C)(CO)[C@H](O)CC[C@@]2(C)[C@@H]1C/C=C1/C(=O)OCC1O (some centres undefined) | 14.5 µM (active) | 7.28 µM (active)
O=C1Cc2c([nH]c3ccc(Br)cc23)-c2ncccc2N1 | 2.9 µM (active) | 2.58 µM (active)
CC(C)CC(=O)c1c(O)cc2c(c1O)C(CC(C)C)C1=C(O2)C(C)(C)C(=O)C(C)(C)C1=O (centres undefined) | 10 µM (active) | 7.96 µM (active)
C=C1C(=O)O[C@@H]2/C=C(\CO)CC/C=C(/C=O)C[C@H](O)[C@@H]12 | 7.28 µM (active) | 4.09 µM (active)
C=C1C(=O)O[C@@H]2[C@H]1CCC(C)=C(CCC(=O)O)[C@@]2(C)O | 20.5 µM (active) | 10.3 µM (active)
CCC(C)CC(=O)OC1C(=O)C(CO)=CC(O)C1C(C)C (centres undefined) | 2.58 µM (active) | 2.9 µM (active)
C[C@@H]1O[C@@H](O[C@H]2[C@H](OC(=O)[C@]34CCC(C)(C)C[C@H]3C3=CCC5[C@@]6(C)C[C@H](O)[C@H](O[C@@H]7O[C@H](CO)[C@@H](O)[C@H](O)[C@H]7O)[C@](CO)(C(=O)O)C6CC[C@@]5(C)[C@]3(C)C[C@H]4O)OC[C@H](O)[C@@H]2O)[C@H](O)[C@H](O)[C@H]1O[C@@H]1OC[C@@H](O)[C@H](O[C@@H]2OC[C@](O)(CO)[C@H]2O)[C@H]1O (some centres undefined) | 0.772 µM (active) | 0.547 µM (active)
C/C1=C/CCC2=CC(OC2=O)C(C)(C)/C=C/C1=O (centres undefined) | 0.578 µM (active) | 0.459 µM (active)
CCCSc1nc(N[C@@H]2C[C@H]2c2ccc(F)c(F)c2)c2nnn([C@@H]3C[C@H](OCCO)[C@@H](O)[C@H]3O)c2n1 | 25.8 µM (active) | 18.3 µM (active)
CC1OC(=O)C[C@@H]2C(C(=O)O)=CO[C@@H](O[C@H]3O[C@H](CO)[C@@H](O)[C@H](O)[C@H]3O)[C@H]12 (some centres undefined) | inactive | inactive
CC(=O)OC1CC(C)C2(CCC3(CC(=O)OC3O)O2)C2(C)CCCC(C)(C)C12 (centres undefined) | inactive | inactive
Cc1c(F)ccc(C(=O)Nc2cc([N+](=O)[O-])ccc2N2CCN(C)CC2)c1Cl | inactive | inactive
Cc1cc2c(c(=O)o1)C=C1CC[C@H]([C@H](C)Cn3cnc(=N)c4[nH]cnc43)C[C@@H]1O2 | inactive | inactive
CN1c2c(nc(N)[nH]c2=O)NC[C@@H]1CNc1ccc(C(=O)N[C@@H](CCC(=O)O)C(=O)O)cc1 | inactive | inactive
CC(O)(C(=O)O)C1CCC2(C)C1CCC1(C)C2CCC2C3(C)CCC(O)C(C)(COC4OC(CO)C(O)C(O)C4O)C3CCC21C (centres undefined) | inactive | inactive
N#Cc1ccnc(Nc2cc(C3CCN(C4COC4)CC3)cc(N3CCC(F)(F)C3)n2)c1 | 2.91 µM (active) and 934 nM (active) | 2.59 µM (active) and 525 nM (active)
COc1ccncc1C(=O)NC(=O)Nc1ccc(-c2ccccc2)c(C(F)(F)F)c1 | inactive | inactive

Compound | Potency [1] | Potency [2]
C=C(C)C(=O)O[C@H]1[C@H]2C(=C)C(=O)O[C@@H]2/C=C(\CO)CC/C=C(/C=O)[C@@H]1O | 12.7 µM (active) | 4.5 µM (active)
CNc1nc(Nc2ccc(C(=O)N3CCOCC3)cc2OC)nc2[nH]cc(Cl)c12 | 4.09 µM (active) | 2.9 µM (active)
C=C1C(=O)OC2/C=C(/C)C3=CC(=O)C(C)(CC(OC(=O)/C(C)=C/COC(C)=O)C12)O3 (centres undefined) | 1.12 µM (active) | 0.399 µM (active)
C=C1C(=O)O[C@@H]2C[C@H](C)[C@@H]3CC(=O)[C@H](O)[C@@]3(C)C[C@H]12 | 20.5 µM (active) | 10.3 µM (active)
COC(=O)CC1OC(C)C2=C(O)c3c(O)cccc3C(=O)C23OC13 (centres undefined) | 2.84 µM (active) | 2.01 µM (active)
CCN(Cc1cc(Nc2nc(C)cn3c(-c4cn[nH]c4)cnc23)sn1)C(C)(C)CO | 0.0092 µM (active) | 0.0082 µM (active)
C=C(C)C(=O)OC1CC2(C)OC(=CC2=O)C(=C)CC2OC(=O)C(=C)C12 (centres undefined) | 0.8 µM (active) | 0.253 µM (active)
CN1CCN(C2CCN(C(=O)Nc3cc(Oc4ccc(NC(=O)C5(C(=O)Nc6ccc(F)cc6)CC5)c(F)c4)ccn3)CC2)CC1 | 6.49 µM (active) and 11.8 µM (active) | 7.28 µM (active) and 10.5 µM (active)
CN1CCc2cc3c(cc2C(=O)Cc2cc4c(cc2C1)OCO4)OCO3 | inactive | inactive
CC(C)=CCC[C@](C)(O[C@@H]1O[C@H](CO[C@@H]2OC[C@@H](O)[C@H](O)[C@H]2O)[C@@H](O)[C@H](O)[C@H]1O)[C@H]1CC[C@]2(C)[C@@H]1[C@H](O)C[C@@H]1[C@@]3(C)CC[C@H](O[C@@H]4O[C@H](CO)[C@@H](O)[C@H](O)[C@H]4O)C(C)(C)[C@@H]3CC[C@]12C | inactive | inactive
Cc1cc(C(=O)Nc2cc(Oc3ccc4nc(NC(=O)C5CC5)cn4n3)ccc2C)n(C)n1 | 13.2 µM (active) | 9.34 µM (active)
C=CC(C)(C)C12CC3C(=O)N4C(CC5(C(C)(C)C=C)c6ccccc6NC45)C(=O)N3C1Nc1ccccc12 (centres undefined) | inactive | inactive
CC1CC(=O)C2=C(C1)C1OC1C1(O)C2C(=O)c2cccc(O)c2C1O (centres undefined) | inactive | inactive
CC(=O)CC(=O)Nc1ccc(Cl)c(C(F)(F)F)c1 | 20.5 µM (active) | 10.3 µM (active)
C=C1C(=O)OC2C1CCC1(C)C(O)CC=C(C)C21 (centres undefined) | 18.3 µM (active) | 16.3 µM (active)
C1=Cc2ccccc2C(=C2CCN(CCCCc3nn[nH]n3)CC2)c2ccccc21 | inactive | inactive
C=C1C(=O)OC2/C=C(\COC(C)=O)CC/C=C(\C=O)CC(OC(=O)CC(C)C)C12 (centres undefined) | 2.24 µM (active) | 1.59 µM (active)
CC1CCCC[C@H]2C(=O)C=C[C@H](O)[C@@H]2CC(=O)O1 (some centres undefined) | 3.25 µM (active) | 2.05 µM (active)
Cc1ccc(CNc2ncnc3ccc(-c4ccc(CO)o4)cc23)o1 | 2.58 µM (active) | 2.3 µM (active)

Compound | Potency [1] | Potency [2]
COC1CC(=O)C23C(=O)NC(Cc4c[nH]c5ccccc45)C2C(C)C2(C)OC2C3/C=C/CC(C)CC1O (centres undefined) | 3.17 µM (active) | 2.52 µM (active)
C=C1C(=O)OC2C(OC(=O)C=C(C)C)C(C)=C3C(=O)C=C(C)C3C(O)C12 (centres undefined) | 10.1 µM (active) | 3.19 µM (active)
CCC[C@H](N[C@H]1CCc2cc(F)cc(F)c2C1)C(=O)Nc1cn(C(C)(C)CNCC(C)(C)C)cn1 | 16.3 µM (active) and 13.2 µM (active) | 13.2 µM (active)
Cn1ncnc1[C@H]1c2n[nH]c(=O)c3cc(F)cc(c23)N[C@@H]1c1ccc(F)cc1 | 200 nM (active) and 148 nM (active) | 28.2 nM (active) and 66.1 nM (active)
c1cc(NC2CCNCC2)nc(-c2cnc3ccccn23)c1 | 1.15 µM (active) | 1.45 µM (active)
COc1ccc(CCc2nc3cc(-c4c(C)noc4C)ccc3n2CC(C)N2CCOCC2)cc1Cl (centres undefined) | 2.3 µM (active) | 2.58 µM (active)
COc1ccc(-c2ccccc2)cc1NS(=O)(=O)c1cc(Cl)cc(Cl)c1O | inactive | inactive
C/C(=C/C=C\C=C\Cc1cnco1)[C@@H](O)C(C)(C)C(N)=O | inactive | inactive
C[C@H](CN(C)C)Oc1nc(Nc2cc3cccc(Cl)c3cn2)cnc1C#N | 459 nM (active) and 934 nM (active) | 409 nM (active) and 934 nM (active)
CC(=O)O[C@@H]1CC[C@@]2(C)[C@H](CC[C@@H]3[C@@H]2C[C@H](OC(C)=O)[C@]2(C)[C@@H](C(C)=O)CC[C@@H]32)C1 | 23 µM (active) | 23 µM (active)
CN(CC1COCCO1)S(=O)(=O)Nc1ccc2ccc3ncc(-c4cnn(C)c4)cc3c(=O)c2c1 (centres undefined) | 5.15 µM (active) | 9.16 µM (active)
CCC(=O)N1CCOc2c(cc(-c3ccc(OC)c(OC)c3)cc2OC[C@H]2CCCN(C)C2)C1 | 8.17 µM (active) | 7.28 µM (active)
CC(C)C[C@@H](N)C(=O)N[C@H]1C(=O)N[C@@H](CC(N)=O)C(=O)N[C@H]2C(=O)N[C@H]3C(=O)N[C@H](C(=O)N[C@H](C(=O)O)c4cc(O)cc(O)c4-c4cc3ccc4O)[C@H](O)c3ccc(c(Cl)c3)Oc3cc2cc(c3O[C@@H]2O[C@H](CO)[C@@H](O)[C@H](O)[C@H]2O[C@H]2C[C@](C)(N)[C@H](O)[C@H](C)O2)Oc2ccc(cc2Cl)[C@H]1O | inactive | inactive
C=C1C(=O)OC2/C=C(\C)CC/C=C(\C)CC(OC(C)=O)C12 (centres undefined) | 12.9 µM (active) | 6.49 µM (active)
O=c1cc(OCc2ccc(F)cc2)ccn1-c1ccc(OCCN2CCCC2)cc1 | 23 µM (active) | 8.17 µM (active)
Fc1ccc2[nH]ccc2c1-c1nc(N2CCOCC2)c2sc(CN3CCN(CC4CC4)CC3)cc2n1 | 205 nM (active) and 3.72 µM (active) | 365 nM (active) and 833 nM (active)
C=C1CC2OC(=O)C(=C)C2C(OC(=O)/C(C)=C\C)CC2(C)OC1=CC2=O (centres undefined) | 2.01 µM (active) | 1.01 µM (active)
Cn1ccc(NC(=O)c2cc(Oc3ccc(C(=O)N4CCC4)c(F)c3)c3c(c2)OC(C)(C)C3)n1 | inactive | inactive
COC(=O)C1=CO[C@@H](O[C@@H]2O[C@H](CO)[C@@H](O)[C@H](O)[C@H]2O)[C@H]2[C@@H]1C=C[C@]21C=C([C@H](C)OC(=O)/C=C/c2ccc(O)cc2)C(=O)O1 | 0.383 µM (active) | 0.483 µM (active)
